Measurements published in PubChem BioAssay (NCI).
About 83,000 compounds went through this panel and 20% of them were active in at least one assay; those are over-represented in the sample as a whole.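 Percent growth is the endpoint: 0 to 100 indicates growth inhibition (40 means 60% inhibition), 0 means no net growth, and negative values indicate cell death.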 Unmarked numbers belong to inactive results. The source made the active and inactive calls. Rule for the calls: active = growth percent below 10; inactive = the rest.

Tests used:
Assay in all cases: NCI-60 one-dose screen, 48 h (100 = growth as untreated, 0 = no growth, -100 = all killed)
Conditions in all cases: 10 µM unless noted
[1] = system: SK-MEL-2 melanoma
[2] = system: EKVX NSCLC
[3] = system: SN12C renal
[4] = system: UO-31 renal
[5] = system: TK-10 renal
[6] = system: ACHN renal
[7] = system: CAKI-1 renal
[8] = system: A498 renal
[9] = system: CCRF-CEM leukemia
[10] = system: MOLT-4 leukemia

SMILES	growth [1]	growth [2]	growth [3]	growth [4]	growth [5]	growth [6]	growth [7]	growth [8]	growth [9]	growth [10]
C#CCOc1cccc(-c2nc(N)nc(Nc3ccccc3SSc3ccccc3Nc3nc(N)nc(-c4cccc(OCC#C)c4)n3)n2)c1	96.3%	37.3%	1.17% (active)	-78.6% (active)	134%	-76.4% (active)	29.1%	73%	30.6%	44%
CN1CCN(c2ccc(C(=O)/C=C/c3cc(F)cc(C(F)(F)F)c3)cc2)CC1	117%	88.9%	75.7%	53.3%	144%	67.9%	51.5%	96.9%	14.1%	46.8%
CC(C)Sc1nc(-c2ccccc2)c(C#N)c(N2CCOCC2)n1	128%	69.8%	28.1%	17.9%	106%	-6.39% (active)	52.1%	65.6%	75.3%	93.5%
N#Cc1c(-c2cccs2)c(C#N)c(=O)n(Cc2nc3ccccc3[nH]2)c1N	92.6%	90.9%	91.8%	60%	152%	96.8%	80.7%	118%	101%	102%
C=C(C)[C@@H]1CC[C@]2(COCCCNCCCN)CC[C@]3(C)[C@H](CC[C@@H]4[C@@]5(C)CC[C@H](O)C(C)(C)[C@@H]5CC[C@]43C)[C@@H]12	99.1%	-84.2% (active)	-78.8% (active)	-93% (active)	-85.5% (active)	-98.6% (active)	-85.6% (active)	-16.1% (active)	-40.2% (active)	-34.5% (active)
Nc1nc(=O)n([C@H]2C[C@H](O)[C@@H](CO)O2)cc1C=O	109%	112%	-19.5% (active)	101%	108%	107%	82.1%	121%	57.7%	92%
O=C1/C(=C/C=C/c2ccco2)SC(=S)N1Cc1ccccc1	102%	98%	99.2%	83.9%	124%	104%	81%	88.9%	93.5%	96.4%
O=C(NCCNc1cc(-c2cn(-c3ccccc3)nc2-c2cccc(O)c2)ccn1)Nc1cc(C(F)(F)F)cc(C(F)(F)F)c1	93.7%	90.6%	95.5%	77.1%	94.4%	96.9%	88.9%	76.6%	101%	84.9%
COc1ccc(C2C(C#N)=C(/N=C/c3ccc(Cl)cc3)Oc3c2sc2c(C)cccc32)cc1 (stereo not given)	-12.9% (active)	42.5%	42.4%	37.1%	76.9%	49.1%	39%	-11.5% (active)	18.7%	17%
C#CCOc1ccc(/C=N/Nc2nc(-c3ccc(OC)cc3)cs2)cc1	95.8%	62.8%	78.3%	66.8%	101%	84.2%	66.3%	63%	76.1%	73.7%
O=C(CN1CCN(c2cc(=O)[nH]c3ccc(F)cc23)CC1)N(c1ccccc1)c1ccccc1	106%	96.8%	97.1%	90.3%	98.7%	105%	95.1%	83.7%	102%	99.5%
CC(C)(O)c1cncc(-c2ccc3ncc(C#N)c(N4CCc5cc(F)c(Cl)cc54)c3c2)c1	-5.06% (active)	-10.5% (active)	17.1%	-2.66% (active)	14.3%	6.6% (active)	0.608% (active)	-18.3% (active)	20.5%	5.17% (active)
CN1CCN(CCNc2nc(-c3cccc(NS(=O)(=O)c4cccc5c(N(C)C)cccc45)c3)cs2)CC1	103%	50%	58.9%	56.8%	90.7%	72.5%	58.6%	67.5%	60.1%	44.6%
O=C(CCCCCCN1CC(=O)N2[C@@H](c3ccccc3Br)c3[nH]c4ccccc4c3C[C@H]2C1=O)NO	39.3%	62.5%	66.3%	58.4%	28.7%	70.2%	42.2%	74.7%	17.7%	6.43% (active)
O=C(CSc1nc2ccccc2c(=O)n1-c1ccccc1)Nc1ccc(S(=O)(=O)Nc2nccs2)cc1	89.9%	91.3%	63.8%	97.2%	112%	71.9%	59.1%	107%	34.8%	50.2%
CCOC(=O)c1c(NC(=O)c2ccc(C(F)(F)F)cc2)sc2c3c(ccc12)OCN(C)C3	72.8%	79.5%	48.1%	70.9%	-15.7% (active)	-14.5% (active)	-23.9% (active)	89.1%	2.17% (active)	-8.7% (active)
CC1(C)C=Cc2cc(/C(N)=N/C(N)=N/c3nc4ccccc4s3)ccc2O1	110%	30.7%	52.4%	64.9%	113%	88.7%	65.3%	114%	46.3%	61.8%
CN1CCN(Cc2ccc(NC(=O)c3cncc(C#Cc4cnc5ccc(OCC(F)F)nn45)c3)cc2C(F)(F)F)CC1	-86.5% (active)	-69.1% (active)	-75.2% (active)	-95.8% (active)	-84.4% (active)	-98.3% (active)	-95.9% (active)	-91.7% (active)	2.09% (active)	-21.7% (active)
CCCCCCOC(=O)c1cc(-c2ccc(F)cc2)nc2ccccc12	101%	96.8%	95%	86.6%	118%	100%	90.3%	76.4%	95.8%	97.2%
O=C1C(SCc2ccccc2)=C(Cl)CN1c1ccccc1	110%	97.9%	95.7%	-90.8% (active)	136%	94.7%	80.9%	94.3%	86.1%	84.3%
O=c1c2cc(-c3ccc(F)cc3F)ccc2n(O)c(=O)n1-c1cccc(C(F)(F)F)c1	-34.3% (active)	4.46% (active)	0.105% (active)	8% (active)	1.66% (active)	0.899% (active)	-16.4% (active)	-22.4% (active)	15.2%	0.581% (active)
C=C(C)[C@@H]1CC[C@]2(C(=O)O)CC[C@]3(C)[C@H](CC[C@@H]4[C@@]5(C)C/C(=C/c6ccccn6)C(=O)C(C)(C)[C@@H]5CC[C@]43C)[C@@H]12	68.5%	33.3%	41.1%	35.8%	60.8%	35.9%	26.8%	61.7%	21.8%	29.4%

SMILES	growth [1]	growth [2]	growth [3]	growth [4]	growth [5]	growth [6]	growth [7]	growth [8]	growth [9]	growth [10]
COc1cc(NC(=O)Nc2cccc(-c3cc(=O)c4c(OC)c(OC)c(OC)cc4o3)c2)cc(OC)c1OC	49.3%	62.2%	38.5%	24.7%	64.9%	56.1%	35.4%	19.1%	35.4%	32.1%
CCOP(=O)(OCC)OC[C@]12CC[C@@H](C)[C@H](C)C1C1=CC[C@@H]3[C@@]4(C)CCCNC(C)(C)[C@@H]4CC[C@@]3(C)[C@]1(C)CC2 (stereo not given in full)	109%	36.8%	40.1%	21.1%	61.2%	34.4%	13%	66.3%	-33.3% (active)	-69.1% (active)
O=C1[C@@H]2Cc3c([nH]c4ccccc34)[C@H](c3ccc(Cl)cc3)N2C(=O)CN1C1CCN(Cc2ccccc2)CC1	82.3%	47.1%	46.4%	26.3%	81%	49.4%	27.3%	57.5%	36.7%	27%
CCCCCCNC(=O)Oc1ccc(/C(=C(/C)c2ccc(Cl)cc2)c2ccc(OCCN3CCCCCC3)cc2)cc1	108%	76.8%	70%	51.8%	95.8%	87.3%	64.9%	74.5%	46.2%	33.3%
CCCCOc1ccc(S(=O)(=O)N2CCN(c3nc(C)cc(N4CCOCC4)n3)CC2)cc1	-8.8% (active)	39.9%	40.4%	17.4%	33.6%	15.3%	19.8%	37.1%	60.3%	26.1%
Cc1ccc(-c2nc(SCC(=O)c3ccccc3)nc(Nc3ccc(S(N)(=O)=O)cc3)c2C#N)cc1	95.7%	99.8%	63%	74.9%	67.5%	89.7%	51.5%	104%	82%	86.5%
CC1=C(C)C(=O)C(Nc2cccc(C(=O)OC(C)(C)C)c2)=C(Cl)C1=O	95.8%	90.2%	84.1%	86.5%	116%	79.6%	76.1%	59.8%	21.9%	45.3%
CCCNNC(=O)c1ccc(-c2ccc(NC(=O)CCCCCCC(=O)N[C@H](C(=O)N3C[C@H](O)C[C@H]3C(=O)N[C@@H](C)c3ccc(-c4scnc4C)cc3)C(C)(C)C)cc2)cc1	7.01% (active)	79.4%	47.8%	83.6%	2.19% (active)	78.2%	61.8%	-14.4% (active)	23.2%	21.1%
O=C(N/N=C\c1ccc([N+](=O)[O-])cc1)c1ccc2nc(-c3ccc(Br)cc3)[nH]c2c1	51.9%	45.4%	16.9%	41.6%	64.6%	34.1%	34.8%	21.4%	10.6%	5.71% (active)
CCc1nnc(NC(=O)c2cc(-c3ccc(Cl)cc3Cl)oc2C)s1	108%	99.4%	83.7%	85.1%	114%	50.9%	80.9%	97.4%	97.6%	99.3%
C#CCOc1ccccc1C(OC(=O)c1ccccc1)C(=O)NC(C)(C)C(C)(C)C (stereo not given)	90.6%	75.3%	95.7%	62.7%	101%	97.2%	63.5%	120%	79.5%	40.6%
Clc1ccc2[nH]cc(-c3nn4cc(-c5ccncc5)nc4s3)c2c1	79%	56.5%	33.9%	39.6%	125%	30.3%	54.5%	90.8%	75.2%	81.8%
CN1CCN(Cc2ccc(NC(=O)c3cncc(C#Cc4cnc5ccc(NCCO)nn45)c3)cc2C(F)(F)F)CC1	-89% (active)	-0.668% (active)	1.09% (active)	58.4%	-16.3% (active)	8.5% (active)	-3.82% (active)	-94.3% (active)	9.38% (active)	3.21% (active)
COc1cc2oc(-c3cccc(NC(=O)c4cccc([N+](=O)[O-])c4)c3)cc(=O)c2c(OC)c1OC	91.5%	63.9%	40.2%	37.8%	92.7%	30.3%	49.7%	72.9%	59.7%	54%
Cc1ccc2c(n1)C(=O)C(Cl)=C(Nc1ccc(C(C)C)cc1)C2=O	71.2%	-0.749% (active)	46.4%	-65.3% (active)	145%	-77.2% (active)	77.3%	133%	3.85% (active)	4.3% (active)
O=C1/C(=C/c2cc(F)cc(F)c2)Cc2cc3c(cc21)OCO3	44.3%	73.5%	45.7%	41.3%	99.4%	43.9%	29.1%	20.2%	56.1%	43.3%
CC(C)(C)Nc1nc2c(OCCc3ccccc3)cccn2c1-c1ccc([N+](=O)[O-])cc1	60.5%	41.8%	75.5%	31.6%	66.5%	54.4%	43.3%	97.7%	53.7%	18.1%
C=C(C)[C@@H]1CC[C@]2(COP(=O)(OCC)OCC)CC[C@]3(C)[C@H](CC[C@@H]4[C@@]5(C)CC[C@H](OP(=O)(OCC)OCC)C(C)(C)[C@@H]5CC[C@]43C)[C@@H]12	67.9%	26.6%	33.4%	22.6%	68.5%	41.4%	35.2%	66.4%	39.4%	27.8%
Brc1cc(-c2cc(-c3ccc4c(c3)OCCO4)[nH]n2)cs1	62.7%	62.4%	65%	54.6%	138%	56%	33.8%	48.6%	23.4%	27.8%
CC(C)(C)Nc1nc2c(OCCc3ccccc3)cccn2c1-c1cccc(Oc2ccccc2)c1	-26.2% (active)	13.5%	12.3%	5.5% (active)	21.8%	7.39% (active)	8.12% (active)	16.2%	15%	5.42% (active)
Nn1c(=O)n(-c2cccc(C(F)(F)F)c2)c(=O)c2cc(-c3ccc(F)cc3F)ccc21	-21.5% (active)	3.55% (active)	1.86% (active)	5.45% (active)	7.05% (active)	0.86% (active)	-12.5% (active)	-20.6% (active)	13.3%	4.48% (active)
CCN(CC)CCOc1ccc(C(=C(c2ccccc2)C2CCCC2)c2ccc(OCCN(CC)CC)cc2)cc1	6.57% (active)	48.4%	6.33% (active)	86.5%	74.3%	95.3%	94.2%	96.5%	8.31% (active)	0.859% (active)
